Unmarked numbers belong to inactive results.
Test system: Vero E6 infected with SARS-CoV-2
Assay: inhibition of SARS-CoV-2 cytopathic effect; higher = more antiviral protection, active = above 15
Conditions: 48 h

Compound	inhibition of SARS-CoV-2 cytopathic effect (1 nM) [%]	inhibition of SARS-CoV-2 cytopathic effect (8.33 nM) [%]	inhibition of SARS-CoV-2 cytopathic effect (100 nM) [%]	inhibition of SARS-CoV-2 cytopathic effect (833.33 nM) [%]	inhibition of SARS-CoV-2 cytopathic effect (10000 nM)
CCc1nc2ccc(Cl)cn2c1C(=O)NCc1ccc(N2CCC(c3ccc(OC(F)(F)F)cc3)CC2)cc1	0.5	1.98	-0.55	0.62	-1.65%
CC(O)(CS(=O)(=O)c1ccc(F)cc1)C(=O)Nc1ccc(C#N)c(C(F)(F)F)c1 (stereo not given) [bicalutamide]	-2.58	-1.35	0.77	-0.42	-0.92%
Cc1ccc2c(c1)C(=O)[C@]1(O)CCN(c3ccccc3)C1=N2 (racemic) [blebbistatin-(+/-)]	0.35	-0.695	-1.93	-1.36	-2.33%
Cc1cc(C(=O)N2Cc3cnn(C)c3Nc3ccccc32)ccc1CNC(=O)N1CCC[C@H]1C(=S)N1CCCN(C)CC1	-0.76	-1.38	-3.62	-1.74	-2.86%
Cc1ccc(C(=O)C(C)CN2CCCCC2)cc1 (stereo not given) [tolperisone]	-0.13	-1.26	-0.59	-1.06	0.32%
CC[C@H](C)C(=O)O[C@H]1C[C@@H](C)C=C2C=C[C@H](C)[C@H](CC[C@@H]3C[C@@H](O)CC(=O)O3)[C@H]21 [lovastatin]	-0.49	4.16	1.14	1.16	0.82%
CC[C@@]1(O)C(=O)OCc2c1cc1n(c2=O)Cc2cc3c(CN(C)C)c(O)ccc3nc2-1 [topotecan]	0.54	1.66	-1.53	-6.88	-15.3%
Cc1cc(CN2CCN(c3c(Br)cnc4nc(-c5ccc(N6CCN(C)CC6)cc5)[nH]c34)CC2)no1	-1.63	-1.4	-0.54	-5	-6.41%
Oc1cc(O)cc(/C=C/c2ccc(O)c(O)c2)c1 [piceatannol]	2.41	-0.84	-0.97	0.83	2.32%
CN(C)CCCC(=O)Nc1ccc(C(=O)Nc2cccc(Nc3ncc(Cl)c(-c4c[nH]c5ccccc45)n3)c2)cc1	1	-3.04	-1.78	-0.35	-3.93%
O=C(Oc1ccc([N+](=O)[O-])cc1)N1CCN(Cc2cccc(Oc3ccccc3)c2)CC1	-1.56	-2.22	-1.22	-1.53	1.51%
O=C(Nc1cc(C(F)(F)F)cc(C(F)(F)F)c1)c1cnc(Cl)nc1C(F)(F)F	0.53	-0.29	0.4	-4.18	-13.9%
Cc1cc(=O)[nH]c(=S)[nH]1 [methylthiouracil]	0.85	2.29	-0.49	1.73	-0.31%
O=c1cc(-c2ccccc2)oc2cc(O)c(O)c(O)c12 [baicalein]	1.61	3.69	-0.24	-2.55	-5.11%
CN(C)CCOc1cc(-c2cn[nH]c2)ccc1NC(=O)C1COc2ccccc2O1 (stereo not given)	-1.4	1.35	0.53	-5.69	-6.4%
Cc1cc2c(s1)Nc1ccccc1N=C2N1CCN(C)CC1 [olanzapine]	-1.67	-2.18	-0.41	8.51	1.41%
COC(=O)[C@@H](N)CCCNC(=N)N[N+](=O)[O-]	0.94	-2.09	-1.83	-3.06	-0.4%
Cc1noc(C)c1-c1cc(O)cc([C@@H](O)c2ccccc2)c1	-2.32	1.84	-0.24	1.24	-8.49%
CC1OC2(CS1)CN1CCC2CC1 (stereo not given) [cevimeline]	-0.26	-0.65	-1.15	-0.01	-1.57%
COC(=O)Nc1ccc(-c2nc(N3CCOCC3)c3cnn(C4CCN(Cc5cccnc5)CC4)c3n2)cc1	-4.18	-1.95	3.87	-4.82	-2.6%

Compound	inhibition of SARS-CoV-2 cytopathic effect (1 nM) [%]	inhibition of SARS-CoV-2 cytopathic effect (8.33 nM) [%]	inhibition of SARS-CoV-2 cytopathic effect (100 nM) [%]	inhibition of SARS-CoV-2 cytopathic effect (833.33 nM) [%]	inhibition of SARS-CoV-2 cytopathic effect (10000 nM)
C[C@@]1(O)[C@H](O)[C@@H](CO)O[C@H]1n1cnc2c(NC3CCCC3)nc(Cl)nc21	1.63	2.06	1.32	0.53	-0.13%
CN[C@@H](C)C(=O)N[C@H](C(=O)N1CCC[C@H]1C(=O)Nc1sc(-c2ncco2)nc1-c1ccccc1)C1CCCCC1	-0.55	-0.2	-0.7	0.89	0.18%
C=CC(=O)Nc1cc2c(Nc3ccc(F)c(Cl)c3)ncnc2cc1OCCCN1CCOCC1 [canertinib]	2.3	-2.25	-6.93	-13.4	-20.1%
CCN(CC)CC1CCN(c2ncc3ncnc(Nc4ccc(F)c(Cl)c4)c3n2)CC1	1.37	1.44	-3	-7.12	21.6% (active)
CC1(COc2ccc3c(c2)ncn3-c2ccc3cccc(N4CCC(N)CC4)c3n2)COC1 [crenolanib]	-0.58	1.15	2.74	2.21	0.74%
CCCCC/N=c1\ccn(Cc2ccccc2)c2ccccc12	-2.64	-0.49	-2.77	-0.71	-9.28%
COc1ccc(C(=O)NCc2ccc(OCCN(C)C)cc2)cc1OC [itopride]	0.25	-0.19	1.77	-0.42	0.72%
CN[C@@H](C)CC1CCCCC1 [propylhexedrine]	-0.64	-5.27	-5.29	-6.1	-8.06%
C[C@H](CCC(=O)O)[C@H]1CC[C@H]2[C@@H]3C[C@H](O)[C@@H]4C[C@H](O)CC[C@]4(C)[C@H]3CC[C@]12C [Hyodeoxycholic acid (HDCA)]	-1.55	0.2	1	2.52	-1.93%
CNC(=O)c1ccc(C)c(-n2c(C)cc(OCc3ccc(F)cc3F)c(Br)c2=O)c1	-1.52	-2.37	-3.51	-2.74	-7.45%
O=[N+]([O-])c1ccc2nc(COCc3nc4ccc([N+](=O)[O-])cc4[nH]3)[nH]c2c1	-1.36	-1.65	-4.45	0.4	-0.17%
Cc1cc2c(cc1CC(=O)c1sccc1S(=O)(=O)Nc1onc(C)c1Cl)OCO2 [sitaxentan]	-0.88	-1.81	0.75	1.22	1.37%
NCC(=O)CCC(=O)O [5-aminolevulinic-acid]	1.18	1.35	-3.53	-0.73	0.28%
O=C(O)C(=O)CBr [3-bromopyruvate]	-3.69	1.4	4.96	0.7	1.43%
O=C(c1ccc(CN2CCOCC2)cc1)N1CCN(C2CC2)CC1 [bavisant]	0.41	1.98	-1.82	-0.97	5.67%
CCC(C)(C)C(=O)O[C@H]1C[C@@H](C)C=C2C=C[C@H](C)[C@H](CC[C@@H]3C[C@@H](O)CC(=O)O3)[C@H]21 [simvastatin]	-3.26	0.13	-0.41	-0.83	5.01%
O=C(Oc1ccccc1C(=O)O)c1ccccc1O [sasapyrine]	-6.73	-8.94	-2.49	-6.28	-11.8%
Cc1ccccc1/N=N/c1ccc(/N=N/c2c(O)ccc3ccccc23)c(C)c1 [sudan-IV]	8.71	-0.01	-4.36	-0.99	-2.29%
C[C@@H]1CC[C@@]2(NC1)O[C@H]1C[C@H]3[C@@H]4CC=C5C[C@@H](O[C@@H]6O[C@H](CO)[C@@H](O[C@@H]7O[C@@H](C)[C@H](O)[C@@H](O)[C@H]7O)[C@H](O)[C@H]6O[C@@H]6O[C@@H](C)[C@H](O)[C@@H](O)[C@H]6O)CC[C@]5(C)[C@H]4CC[C@]3(C)[C@H]1[C@@H]2C [solamargine]	-1.13	-0.16	0.07	-3.82	-15.1%
